From the supplement of paper PMC11001985

Compound: C#CCNC(=O)CCSSCCC(=O)NCCc1ccc(C=O)c(C=O)c1
Experiment: lysine labeling ratio R10:1 (500 µM / 50 µM probe), SILAC-ABPP in living cells; higher = lower intrinsic lysine reactivity toward the probe, active = 2 or less
Conditions: HeLa; probe concentrations 500 vs 50 µM
Procedure, shortened: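 R, given per lysine, is the filtered median high-probe/low-probe MS1 peptide ratio, with the median then taken across forward and reverse replicates. Cells were living SILAC light and heavy HeLa cells in PBS at room temperature, labelled with 50 µM or 500 µM of an alkyne-tagged, disulfide-linked lysine probe. The ceiling applied is 20.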

UniProt P43121, sequence (P43121 whole entry): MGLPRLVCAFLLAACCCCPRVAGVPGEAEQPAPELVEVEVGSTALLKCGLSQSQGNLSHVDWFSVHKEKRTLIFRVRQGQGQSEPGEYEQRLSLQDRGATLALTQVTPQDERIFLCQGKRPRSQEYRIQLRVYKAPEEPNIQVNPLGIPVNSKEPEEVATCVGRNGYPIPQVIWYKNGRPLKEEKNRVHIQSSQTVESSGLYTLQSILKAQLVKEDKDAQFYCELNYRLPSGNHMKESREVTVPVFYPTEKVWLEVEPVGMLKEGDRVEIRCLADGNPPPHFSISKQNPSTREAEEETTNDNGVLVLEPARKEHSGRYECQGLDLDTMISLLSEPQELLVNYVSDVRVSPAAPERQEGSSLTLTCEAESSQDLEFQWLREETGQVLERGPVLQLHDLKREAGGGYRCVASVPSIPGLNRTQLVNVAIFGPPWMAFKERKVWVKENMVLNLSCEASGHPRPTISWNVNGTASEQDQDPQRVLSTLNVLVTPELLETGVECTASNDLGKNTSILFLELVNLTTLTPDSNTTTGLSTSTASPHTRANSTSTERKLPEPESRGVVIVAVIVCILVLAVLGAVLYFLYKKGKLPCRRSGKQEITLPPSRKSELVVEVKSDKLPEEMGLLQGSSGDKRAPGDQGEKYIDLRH
UniProt Q8WVM8, sequence (Q8WVM8 whole entry, looked up): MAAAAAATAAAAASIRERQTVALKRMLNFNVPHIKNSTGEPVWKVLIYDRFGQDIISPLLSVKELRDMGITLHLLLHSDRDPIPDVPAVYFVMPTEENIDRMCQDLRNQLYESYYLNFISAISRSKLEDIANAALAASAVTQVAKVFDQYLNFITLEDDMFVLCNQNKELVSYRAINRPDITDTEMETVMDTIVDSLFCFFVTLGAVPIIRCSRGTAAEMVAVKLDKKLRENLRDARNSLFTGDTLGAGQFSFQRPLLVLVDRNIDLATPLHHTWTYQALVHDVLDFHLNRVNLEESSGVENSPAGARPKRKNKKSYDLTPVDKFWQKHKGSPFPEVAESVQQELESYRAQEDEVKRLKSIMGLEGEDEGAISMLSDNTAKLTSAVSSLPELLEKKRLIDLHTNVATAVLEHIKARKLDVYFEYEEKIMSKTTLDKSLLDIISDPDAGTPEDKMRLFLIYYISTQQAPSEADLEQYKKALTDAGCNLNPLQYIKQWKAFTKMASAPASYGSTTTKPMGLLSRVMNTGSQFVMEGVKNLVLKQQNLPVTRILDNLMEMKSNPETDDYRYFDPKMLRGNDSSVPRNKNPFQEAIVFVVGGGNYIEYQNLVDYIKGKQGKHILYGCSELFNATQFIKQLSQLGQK
UniProt P02656, sequence (P02656 whole entry): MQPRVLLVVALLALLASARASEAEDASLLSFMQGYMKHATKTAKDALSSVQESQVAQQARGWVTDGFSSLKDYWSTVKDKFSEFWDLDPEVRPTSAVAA
UniProt P60981, sequence (P60981 whole entry): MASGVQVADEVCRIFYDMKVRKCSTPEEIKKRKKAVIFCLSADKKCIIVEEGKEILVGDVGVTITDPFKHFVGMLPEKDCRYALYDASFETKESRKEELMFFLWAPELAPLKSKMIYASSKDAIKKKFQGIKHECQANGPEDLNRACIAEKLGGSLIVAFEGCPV
UniProt Q4KMG0, sequence (Q4KMG0 whole entry): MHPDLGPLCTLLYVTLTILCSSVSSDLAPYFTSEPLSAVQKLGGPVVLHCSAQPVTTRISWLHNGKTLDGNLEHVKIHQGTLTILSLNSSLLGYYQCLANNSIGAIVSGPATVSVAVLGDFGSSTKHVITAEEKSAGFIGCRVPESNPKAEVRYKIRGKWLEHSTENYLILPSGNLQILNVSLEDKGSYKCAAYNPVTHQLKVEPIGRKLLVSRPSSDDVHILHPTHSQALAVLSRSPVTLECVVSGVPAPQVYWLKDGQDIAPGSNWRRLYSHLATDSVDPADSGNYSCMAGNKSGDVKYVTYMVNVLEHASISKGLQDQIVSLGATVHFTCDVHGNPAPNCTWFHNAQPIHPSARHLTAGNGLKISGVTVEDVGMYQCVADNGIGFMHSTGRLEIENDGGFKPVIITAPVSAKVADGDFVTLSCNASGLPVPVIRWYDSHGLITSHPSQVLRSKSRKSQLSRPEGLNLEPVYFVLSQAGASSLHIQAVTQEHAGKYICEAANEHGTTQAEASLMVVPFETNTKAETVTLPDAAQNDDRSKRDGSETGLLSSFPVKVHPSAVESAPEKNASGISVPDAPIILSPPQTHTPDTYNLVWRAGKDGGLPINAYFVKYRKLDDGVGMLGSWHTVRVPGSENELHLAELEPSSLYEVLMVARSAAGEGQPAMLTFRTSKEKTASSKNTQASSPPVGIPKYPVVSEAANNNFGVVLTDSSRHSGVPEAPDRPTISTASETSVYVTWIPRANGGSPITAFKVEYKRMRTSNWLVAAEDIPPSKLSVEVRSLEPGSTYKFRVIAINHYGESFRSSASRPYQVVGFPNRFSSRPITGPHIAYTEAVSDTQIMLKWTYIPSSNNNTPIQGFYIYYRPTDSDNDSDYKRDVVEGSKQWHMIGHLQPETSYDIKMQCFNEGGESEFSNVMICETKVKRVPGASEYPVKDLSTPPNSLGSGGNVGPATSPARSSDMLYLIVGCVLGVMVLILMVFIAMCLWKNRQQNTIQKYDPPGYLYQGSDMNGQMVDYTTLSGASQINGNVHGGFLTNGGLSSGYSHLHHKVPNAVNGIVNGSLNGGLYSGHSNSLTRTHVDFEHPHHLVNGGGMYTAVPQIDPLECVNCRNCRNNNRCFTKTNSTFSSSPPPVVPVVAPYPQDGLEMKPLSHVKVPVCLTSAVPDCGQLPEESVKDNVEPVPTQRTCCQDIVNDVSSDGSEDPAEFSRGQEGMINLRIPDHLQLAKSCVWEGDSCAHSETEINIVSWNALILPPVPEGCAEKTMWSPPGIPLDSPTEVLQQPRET
UniProt Q99985, sequence (Q99985 whole entry): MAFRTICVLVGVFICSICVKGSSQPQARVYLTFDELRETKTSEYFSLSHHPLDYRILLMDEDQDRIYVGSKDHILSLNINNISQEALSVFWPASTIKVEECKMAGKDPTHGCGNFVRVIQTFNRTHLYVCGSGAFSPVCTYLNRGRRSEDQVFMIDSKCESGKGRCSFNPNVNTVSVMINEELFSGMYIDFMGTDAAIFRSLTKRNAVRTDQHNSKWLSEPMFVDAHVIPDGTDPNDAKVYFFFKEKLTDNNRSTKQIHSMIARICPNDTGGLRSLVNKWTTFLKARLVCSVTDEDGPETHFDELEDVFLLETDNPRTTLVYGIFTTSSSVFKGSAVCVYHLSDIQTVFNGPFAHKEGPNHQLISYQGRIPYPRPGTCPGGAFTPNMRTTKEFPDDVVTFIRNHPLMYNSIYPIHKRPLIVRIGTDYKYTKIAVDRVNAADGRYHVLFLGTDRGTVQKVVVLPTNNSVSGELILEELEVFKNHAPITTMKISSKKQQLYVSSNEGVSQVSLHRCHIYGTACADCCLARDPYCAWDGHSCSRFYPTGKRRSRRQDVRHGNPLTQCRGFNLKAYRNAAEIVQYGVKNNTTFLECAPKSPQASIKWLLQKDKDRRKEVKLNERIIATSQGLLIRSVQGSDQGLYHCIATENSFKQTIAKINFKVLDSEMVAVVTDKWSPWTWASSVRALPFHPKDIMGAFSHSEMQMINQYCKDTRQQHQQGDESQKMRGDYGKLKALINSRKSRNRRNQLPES
UniProt P10809, sequence (P10809 whole entry): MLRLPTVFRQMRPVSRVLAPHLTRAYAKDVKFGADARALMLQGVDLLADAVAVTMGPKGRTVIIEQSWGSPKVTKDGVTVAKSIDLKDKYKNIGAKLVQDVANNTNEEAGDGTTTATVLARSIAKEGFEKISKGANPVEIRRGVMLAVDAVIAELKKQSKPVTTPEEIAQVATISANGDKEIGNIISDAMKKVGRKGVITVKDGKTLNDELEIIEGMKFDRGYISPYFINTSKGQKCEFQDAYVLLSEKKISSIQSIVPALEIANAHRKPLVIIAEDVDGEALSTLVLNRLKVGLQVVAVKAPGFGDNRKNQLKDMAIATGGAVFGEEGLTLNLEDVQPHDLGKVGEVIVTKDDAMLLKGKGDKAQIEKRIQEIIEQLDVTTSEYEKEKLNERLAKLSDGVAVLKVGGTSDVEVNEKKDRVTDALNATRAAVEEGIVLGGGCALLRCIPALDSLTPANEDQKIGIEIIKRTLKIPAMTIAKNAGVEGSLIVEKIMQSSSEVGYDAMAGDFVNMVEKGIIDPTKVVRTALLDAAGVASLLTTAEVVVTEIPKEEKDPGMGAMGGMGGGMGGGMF
UniProt P62873, sequence (P62873 whole entry): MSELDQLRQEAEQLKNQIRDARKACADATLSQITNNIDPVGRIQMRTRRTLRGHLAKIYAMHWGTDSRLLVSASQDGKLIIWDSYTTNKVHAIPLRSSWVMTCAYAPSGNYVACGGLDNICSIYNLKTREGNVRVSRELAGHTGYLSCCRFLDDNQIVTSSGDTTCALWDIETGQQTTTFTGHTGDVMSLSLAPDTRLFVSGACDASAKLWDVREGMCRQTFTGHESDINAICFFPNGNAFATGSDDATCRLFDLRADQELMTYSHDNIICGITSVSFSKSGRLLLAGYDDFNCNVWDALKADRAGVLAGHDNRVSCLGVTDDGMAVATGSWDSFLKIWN
UniProt O76095, sequence (O76095 whole entry): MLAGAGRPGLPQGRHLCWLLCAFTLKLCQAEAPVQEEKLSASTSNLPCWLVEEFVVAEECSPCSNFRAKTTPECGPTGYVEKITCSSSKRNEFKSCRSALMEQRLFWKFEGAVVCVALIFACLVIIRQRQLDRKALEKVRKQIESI
UniProt Q9BZM5, sequence (Q9BZM5 whole entry): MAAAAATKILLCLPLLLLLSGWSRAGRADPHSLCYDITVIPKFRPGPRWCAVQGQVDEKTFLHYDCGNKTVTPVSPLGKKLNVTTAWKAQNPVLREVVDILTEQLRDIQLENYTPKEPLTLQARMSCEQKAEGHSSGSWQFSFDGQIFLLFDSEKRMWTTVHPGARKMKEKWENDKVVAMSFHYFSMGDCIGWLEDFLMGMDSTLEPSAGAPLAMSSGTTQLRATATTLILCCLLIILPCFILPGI

Lysine labeling ratio R10:1, inactive:
ACSL3 (lysine site: K706) (UniProt O95573) 3.43
CDCP1 (lysine site: K369) (UniProt Q9H5V8) 2.97
JTB (lysine site: K94) (UniProt O76095) 5.2
IGSF3 (lysine site: K373) (UniProt O75054) 3.12
APOC3 (lysine site: K44) (UniProt P02656) 3.68
ANTXR1 (lysine site: K94) (UniProt Q9H6X2) 2.11
PRDX1 (lysine site: K93) (UniProt Q06830) 4.52
CCT2 (lysine site: K522) (UniProt P78371) 3.39
HSPA4 (lysine site: K686) (UniProt P34932) 8.32
RBMX (lysine site: K86) (UniProt P38159) 2.06
MCAM (lysine site: K182) (UniProt P43121) 3.4
SPTAN1 (lysine site: K2052) (UniProt Q13813) 3.09
ULBP2 (lysine site: K116) (UniProt Q9BZM5) 5.14
UniProt P62873 (lysine site: K15) 3.12
HSPD1 (lysine site: K301) (UniProt P10809) 2.58
EEF2 (lysine site: K572) (UniProt P13639) 2.79
SEMA3C (lysine site: K547) (UniProt Q99985) 2.69
UniProt P62195 (lysine site: K55) 2.19
HNRNPU (lysine site: K265) (UniProt Q00839) 2.4
ITGA6 (lysine site: K586) (UniProt P23229) 12.8
CCT5 (lysine site: K392) (UniProt P48643) 2.73
MCAM (lysine site: K153) (UniProt P43121) 4.14
SCFD1 (lysine site: K572) (UniProt Q8WVM8) 2.58
DSG2 (lysine site: K67) (UniProt Q14126) 3.97
S100A6 (lysine site: K47) (UniProt P06703) 6.34
MYH9 (lysine site: K856) (UniProt P35579) 2.68

Lysine labeling ratio R10:1, active:
RPL10A (lysine site: K212) (UniProt P62906) 1.53
UniProt P62249 (lysine site: K26) 1.43
SEMA4D (lysine site: K104) (UniProt Q92854) 0.575
UniProt Q4KMG0 (lysine site: K149) 1.47
SCARB1 (lysine site: K288) (UniProt Q8WTV0) 0.704
ACTBL2 (lysine site: K114) (UniProt Q562R1) 1.15
CTTN (lysine site: K161) (UniProt Q14247) 1.61
FAT1 (lysine site: K978) (UniProt Q14517) 0.71
LAMA5 (lysine site: K1940) (UniProt O15230) 1.65
DSTN (lysine site: K78) (UniProt P60981) 1.54
RPS27A (lysine site: K113) (UniProt P62979) 1.38
WDR1 (lysine site: K7) (UniProt O75083) 0.76
HSPA8 (lysine site: K246) (UniProt P11142) 1.78
IMPDH2 (lysine site: K422) (UniProt P12268) 1.55
